# According to PubChem BioAssay (NCATS):
# Values joined by “and” are separate entries in the source; they are usually repeats but may differ in a detail not shown here. Identical values can stand only once. Inconclusive results are not listed. A call without a number means that no potency is given here. A structure can be active in one record and inactive in another. Active and inactive are the calls of the source. The call rests on the fitted dose curve; in most records, active means well fitted curve in the direction sought with a large enough effect; inconclusive means small, poorly fitted or top-dose-only effect, or another doubt; inactive means no such curve, though single readings can be large; an effect the other way counts as inactive or inconclusive.
# How the values were obtained:
# [1] = target: Cytochrome P450 3A7 (Homo sapiens) (UniProt P24462); assay: Cytochrome P450 family 3 subfamily A member 7 (CYP3A7) small molecule antagonists: luciferase biochemical qHTS assay (AID 1963596); details: P450-Glo CYP3A7 enzyme luminescence, 1 h; series mostly up to 57.4 µM; further: nearly all actives have a fitted effect of over 40% in size
# How it was run: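 P450-Glo luminescent assay: CYP3A7 enzyme converts a proluciferin substrate to luciferin, detected by luciferase reagent; light proportional to activity. Compounds in DMSO preincubated 10 min with enzyme-substrate mix at room temperature, then NADPH regeneration added for 1 h.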
# [2] = Viability qHTS for spleen associated tyrosine kinase inhibitor (SYKi) drug resistant MV4-11 cells (AID 1963824); details: SYKi-resistant MV4-11 viability, CellTiter-Glo, 72 h; series mostly up to 45 µM; further: nearly all actives have a fitted effect of over 35% in size; further: potency means the concentration at half of the fitted maximal effect
# How it was run: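 CellTiter-Glo luminescence, read 10 min after reagent addition, reports viability after a 72 hr compound exposure. Cells are an MV4-11 line made resistant to SYK inhibition, seeded at 500 per well onto compound-containing plates.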
# [3] = Quantitative highthroughput screen to assess conditional lethalithy of NOMO1 cells grown in RPMI1640 with untreated serum (RPMI+s) (AID 1963876); details: NOMO1 AML cells in RPMI+serum, CellTiter-Glo viability, 48 h; series mostly up to 45.8 µM; further: nearly all actives have a fitted effect of over 35% in size; further: potency means the concentration at half of the fitted maximal effect
# How it was run: (§1)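 Each medium arm—HPLM with 10% dialyzed FBS, or RPMI1640 with 5 mM glucose and 10% untreated or dialyzed FBS—was screened against an 11-point, 3-fold compound titration for 48 h at 37 °C, with CellTiter-Glo luminescence as endpoint.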
# [4] = Quantitative highthroughput screen to assess conditional lethalithy of NOMO1 cells grown in RPMI1640 with dialyzed fetal bovine serum (RPMI+ds) (AID 1963877); details: NOMO1 in RPMI+dialyzed FBS viability, ATP luminescence, 48 h; series mostly up to 45.8 µM; further: nearly all actives have a fitted effect of over 30% in size; further: potency means the concentration at half of the fitted maximal effect
# How it was run: as §1
# [5] = Quantitative highthroughput screen to assess conditional lethalithy of NOMO1 cells grown in Human Plasma-Like Medium with dialyzed fetal bovine serum (HPLM+ds) (AID 1963878); details: NOMO1 AML cells in HPLM+ds, CellTiter-Glo viability, 48 h; series mostly up to 45.8 µM; further: nearly all actives have a fitted effect of over 35% in size; further: potency means the concentration at half of the fitted maximal effect
# How it was run: as §1
# [6] = Quantitative highthroughput screen to assess conditional lethalithy of P12 Ichikawa cells grown in Human Plasma-Like Medium with dialyzed fetal bovine serum (HPLM+ds) (AID 1963879); details: ATP luminescence, 48 h; Potency: viability; series mostly up to 45.8 µM; further: nearly all actives have a fitted effect of over 35% in size; further: potency means the concentration at half of the fitted maximal effect
# How it was run: as §1
# [7] = Quantitative highthroughput screen to assess conditional lethalithy of P12 Ichikawa cells grown in RPMI1640 with dialyzed fetal bovine serum (RPMI+ds) (AID 1963880); details: ATP luminescence, 48 h; Potency: P12-Ichikawa viability; series mostly up to 45.8 µM; further: nearly all actives have a fitted effect of over 35% in size; further: potency means the concentration at half of the fitted maximal effect
# How it was run: as §1
# [8] = Quantitative highthroughput screen to assess conditional lethalithy of P12 Ichikawa cells grown in RPMI1640 with untreated serum (RPMI+s) (AID 1963881); details: ATP luminescence, 48 h; Potency: viability; series mostly up to 45.8 µM; further: nearly all actives have a fitted effect of over 35% in size; further: potency means the concentration at half of the fitted maximal effect
# How it was run: as §1
# [9] = Quantitative highthroughput screen to assess conditional lethalithy of SEM cells grown in Human Plasma-Like Medium with dialyzed fetal bovine serum (HPLM+ds) (AID 1963882); details: SEM B-ALL cells in HPLM+ds, CellTiter-Glo viability, 48 h; series mostly up to 45.8 µM; further: nearly all actives have a fitted effect of over 35% in size; further: potency means the concentration at half of the fitted maximal effect
# How it was run: as §1
# [10] = Quantitative highthroughput screen to assess conditional lethalithy of SEM cells grown in RPMI1640 with unreated serum (RPMI+s) (AID 1963883); details: SEM B-ALL cells, CellTiter-Glo viability, 48 h; series mostly up to 45.8 µM; further: nearly all actives have a fitted effect of over 35% in size; further: potency means the concentration at half of the fitted maximal effect
# How it was run: as §1
# [11] = Quantitative highthroughput screen to assess conditional lethalithy of SEM cells grown in RPMI1640 with dialyzed fetal bovine serum (RPMI+ds) (AID 1963884); details: SEM B-ALL cells, RPMI+dialyzed FBS, CellTiter-Glo viability, 48 h; series mostly up to 45.8 µM; further: nearly all actives have a fitted effect of over 35% in size; further: potency means the concentration at half of the fitted maximal effect
# How it was run: as §1
# [12] = Cellular viability qHTS for adrenocortical cancer (ACC) cell line NCI-H295R (AID 1963990); details: CellTiter-Glo ATP luminescence, 48 h; series mostly up to 46.1 µM; further: nearly all actives have a fitted effect of over 60% in size; further: potency means the concentration at half of the fitted maximal effect
# How it was run: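 IC50 and maximal efficacy derive from four-parameter logistic modelling of titration curves, with reads scaled between DMSO-only wells (0%) and doxorubicin hydrochloride (100% inhibition). Compounds spanned up to 46 uM over 48 h.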
# [13] = Cellular viability qHTS for adrenocortical cancer (ACC) cell line SW-13 (AID 1963989); details: SW-13 ACC cells viability, CellTiter-Glo, 48 h; activity (max response): stronger effect = lower value; further: nearly all actives have a fitted effect of over 65% in size; further: potency means the concentration at half of the fitted maximal effect;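 on activity (max response): cells grown in serum-free medium with ITS supplement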
# How it was run: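 Luminescent ATP read-out (CellTiter-Glo, 20 min at room temperature) measured metabolically competent SW-13 cells after 48 h compound treatment. Final concentrations spanned up to 46 uM; bortezomib served as positive control.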
# Chain of Cytochrome P450 3A7 (Homo sapiens) (P24462 whole entry, looked up): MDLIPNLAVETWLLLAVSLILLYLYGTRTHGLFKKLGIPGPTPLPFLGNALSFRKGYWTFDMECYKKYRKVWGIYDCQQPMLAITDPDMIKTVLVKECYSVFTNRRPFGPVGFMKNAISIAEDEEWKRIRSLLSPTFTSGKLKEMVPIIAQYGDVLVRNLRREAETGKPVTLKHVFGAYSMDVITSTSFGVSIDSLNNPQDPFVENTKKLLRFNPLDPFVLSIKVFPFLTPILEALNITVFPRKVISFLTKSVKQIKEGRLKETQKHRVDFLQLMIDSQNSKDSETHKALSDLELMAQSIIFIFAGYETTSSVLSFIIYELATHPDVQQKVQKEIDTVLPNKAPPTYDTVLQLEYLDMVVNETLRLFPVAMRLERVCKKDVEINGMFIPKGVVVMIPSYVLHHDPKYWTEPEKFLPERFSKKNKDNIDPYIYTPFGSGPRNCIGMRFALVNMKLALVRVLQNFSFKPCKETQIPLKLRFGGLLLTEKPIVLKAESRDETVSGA
smiles,measurement,setting,value
N[C@@H](C(=O)N[C@@H]1C(=O)N2C(C(=O)O)=C(Cl)CS[C@H]12)c1ccccc1,"activity change, negative = inhibition",[1],-8.83% [at 11.5 µM] (inactive)
same,Potency,[2],0.686 µM (active)
same,Potency,[3],inactive
same,Potency,[4],inactive
same,Potency,[5],inactive
same,Potency,[6],inactive
same,Potency,[7],inactive
same,Potency,[8],inactive
same,Potency,[9],inactive
same,Potency,[10],inactive
same,Potency,[11],inactive
same,"activity change, negative = viability loss",[12],-18.4% [at 9.17 µM] (inactive)
N=C(N)c1ccc2cc(OC(=O)c3ccc(N=C(N)N)cc3)ccc2c1,Potency,[1],inactive
same,Potency,[2],18.6 µM (active)
same,Potency,[6],inactive
same,Potency,[9],inactive
same,Potency,[10],inactive
same,Potency,[11],inactive
same,activity (max response),[13],-32.1% (inactive)
OCc1cccnc1,Potency,[1],inactive
same,Potency,[2],inactive
same,activity (max response),[13],0.385% (inactive)
COc1cc2c(Oc3ccc(-c4cnc(Nc5ccc(F)cc5)n(C)c4=O)cc3F)ccnc2cc1OCCCN1CCOCC1,Potency,[1],inactive
same,Potency,[2],58 nM (active) and 29.5 nM (active)
same,Potency,[4],23.5 µM (active)
same,Potency,[5],20.9 µM (active)
same,Potency,[9],0.166 µM (active)
same,Potency,[10],1.05 µM (active)
same,Potency,[11],0.0833 µM (active)
same,Potency,[13],15.8 µM (active)
same,Potency,[12],3.98 µM (active)
CC(CNS(=O)(=O)C(C)C)c1ccc(-c2ccc(C#N)cc2)cc1 (stereo not given),Potency,[1],inactive
same,Potency,[2],2.59 µM (active)
O=C(O)c1cccnc1,Potency,[1],inactive
same,Potency,[2],inactive
same,Potency,[3],8.33 µM (active)
same,Potency,[4],5.26 µM (active)
same,Potency,[5],3.72 µM (active)
same,Potency,[7],10.5 µM (active)
same,Potency,[9],1.18 µM (active)
same,Potency,[10],2.96 µM (active)
same,Potency,[11],2.96 µM (active)
same,activity (max response),[13],-4.23% (inactive) and 5.29% (inactive)
CCOC(=O)N1c2ccc(C(F)(F)F)cc2[C@@H](N(Cc2cc(C(F)(F)F)cc(C(F)(F)F)c2)C(=O)OC)C[C@H]1CC,Potency,[1],inactive
same,Potency,[2],7.42 µM (active)
same,Potency,[3],inactive
same,Potency,[4],inactive
same,Potency,[5],inactive
same,Potency,[6],inactive
same,Potency,[7],inactive
same,Potency,[8],inactive
same,Potency,[9],inactive
same,Potency,[10],inactive
same,Potency,[11],inactive
same,activity (max response),[13],4.35% (inactive)
same,Potency,[12],inactive
Cc1ccnc(NS(=O)(=O)c2ccc(N)cc2)n1,Potency,[1],inactive
same,Potency,[2],inactive
same,activity (max response),[13],8.12% (inactive)
COc1cc2c(Nc3ccc(Br)cc3F)ncnc2cc1OCC1CCN(C)CC1,Potency,[1],inactive
same,Potency,[2],inactive and 731 nM (active) and 2.95 µM (active)
same,Potency,[3],inactive
same,Potency,[6],inactive
same,Potency,[7],inactive
same,Potency,[8],inactive
same,Potency,[13],17.8 µM (active)
same,activity (max response),[13],-8.28% (inactive)
same,Potency,[12],inactive and 25.1 µM (active)
Cn1cc(-c2ccc(F)c(C(F)(F)F)c2)nc1C1CCN(c2ncnc3[nH]ncc23)CC1,Potency,[1],inactive
same,Potency,[2],inactive
same,Potency,[3],inactive
same,Potency,[4],inactive
same,Potency,[5],inactive
same,Potency,[6],inactive
same,Potency,[7],inactive
same,Potency,[8],inactive
same,Potency,[9],inactive
same,Potency,[10],inactive
same,activity (max response),[13],13.1% (inactive)
same,Potency,[12],inactive
CNS(=O)(=O)Cc1ccc2[nH]cc(CCN(C)C)c2c1,Potency,[1],inactive
same,Potency,[2],inactive
same,Potency,[3],inactive
same,Potency,[4],inactive
same,Potency,[5],inactive
same,Potency,[6],inactive
same,Potency,[7],inactive
same,Potency,[8],inactive
same,Potency,[10],inactive
same,Potency,[11],inactive
same,activity (max response),[13],3.13% (inactive)
CC(C)c1noc(N2CCC(COc3ccc(-c4ccc(S(C)(=O)=O)cc4)nc3)CC2)n1,Potency,[1],inactive
same,Potency,[2],5.25 µM (active)
same,Potency,[3],inactive
same,Potency,[4],inactive
same,Potency,[5],inactive
same,Potency,[6],inactive
same,Potency,[7],inactive
same,Potency,[8],inactive
same,Potency,[9],inactive
same,activity (max response),[13],-1.34% (inactive)
same,Potency,[12],inactive
Cc1ncc([N+](=O)[O-])n1C,Potency,[1],inactive
same,Potency,[2],inactive
same,activity (max response),[13],9.67% (inactive)
CCC(=O)N1CCOc2c(cc(-c3ccc(OC)c(OC)c3)cc2OC[C@H]2CCCN(C)C2)C1,Potency,[1],inactive
same,Potency,[2],7.31 µM (active)
NS(=O)(=O)c1cc2c(cc1Cl)NCNS2(=O)=O,Potency,[1],inactive
same,Potency,[2],inactive
same,Potency,[3],inactive
same,Potency,[4],inactive
same,Potency,[5],inactive
same,Potency,[6],inactive
same,Potency,[7],inactive
same,Potency,[8],inactive
same,Potency,[9],inactive
same,Potency,[10],inactive
same,Potency,[11],inactive
same,activity (max response),[13],11.9% (inactive) and 0.967% (inactive)
same,Potency,[12],inactive
CCN(CCO)CCCC(C)Nc1ccnc2cc(Cl)ccc12 (stereo not given),"activity change, negative = inhibition",[1],10.6% [at 4.83 µM] (inactive)
same,"viability, % of control",[2],88.8% [at 4.97 µM] (inactive)
same,Potency,[6],4.18 µM (active)
same,Potency,[7],2.64 µM (active)
same,Potency,[8],10.5 µM (active)
same,activity (max response),[13],4.84% (inactive) and 9.37% (inactive)
same,"activity change, negative = viability loss",[12],1.42% [at 3.81 µM] (inactive) and 0.71% [at 3.81 µM] (inactive)
CCN[C@H]1C[C@H](C)S(=O)(=O)c2sc(S(N)(=O)=O)cc21,Potency,[1],inactive
same,Potency,[2],inactive
same,Potency,[5],inactive
same,Potency,[6],inactive
same,Potency,[7],inactive
same,Potency,[8],inactive
same,Potency,[9],inactive
same,Potency,[10],inactive
same,activity (max response),[13],3.89% (inactive) and 5.72% (inactive)
same,Potency,[12],inactive
CC1COc2c(N3CCN(C)CC3)c(F)cc3c(=O)c(C(=O)O)cn1c23 (stereo not given),Potency,[1],inactive
same,Potency,[2],8.41 µM (active)
same,Potency,[3],inactive
same,Potency,[4],inactive
same,Potency,[5],inactive
same,Potency,[6],inactive
same,Potency,[7],inactive
same,Potency,[8],inactive
same,Potency,[9],inactive
same,Potency,[10],inactive
same,Potency,[11],inactive
same,activity (max response),[13],4.41% (inactive) and 9.62% (inactive)
same,Potency,[12],inactive
